Reference: PubChem BioAssay (Tox21)
Inconclusive results are not listed. Unmarked numbers belong to inactive results. Active and inactive are the calls of the source. Calls follow the shape of the full dose curve.

Each compound was assayed against D(2) dopamine receptor (Homo sapiens) (UniProt P14416) (assay: Dopamine D2 receptor (DRD2) small molecule agonists, cell-based qHTS assay (AID 1963594; also: nearly all actives have a fitted effect of over 35% in size)). Conditions: HEK293-DRD2 cAMP HTRF, agonist mode, 30 min; series mostly up to 92.4 µM; activation: at the top concentration.
Sequence of D(2) dopamine receptor (Homo sapiens) (P14416 whole entry, looked up): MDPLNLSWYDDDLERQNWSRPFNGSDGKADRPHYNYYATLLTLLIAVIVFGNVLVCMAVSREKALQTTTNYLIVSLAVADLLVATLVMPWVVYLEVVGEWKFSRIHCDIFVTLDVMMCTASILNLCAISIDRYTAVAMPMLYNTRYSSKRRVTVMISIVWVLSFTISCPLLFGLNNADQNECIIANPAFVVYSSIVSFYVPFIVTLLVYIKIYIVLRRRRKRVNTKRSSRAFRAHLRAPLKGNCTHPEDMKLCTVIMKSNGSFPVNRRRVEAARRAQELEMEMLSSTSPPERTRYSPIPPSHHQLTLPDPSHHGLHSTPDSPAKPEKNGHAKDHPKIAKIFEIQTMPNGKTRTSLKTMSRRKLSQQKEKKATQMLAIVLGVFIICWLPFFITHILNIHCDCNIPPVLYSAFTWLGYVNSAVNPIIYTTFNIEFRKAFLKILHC
From the text: National Center for Advancing Translational Sciences [NCATS]
Division of Preclinical Innovation [DPI]
U.S. Environmental Protection Agency [EPA]
National Institutes of Environmental Health Sciences [NIEHS]
National Toxicology Program [NTP]
U.S. Food and Drug Administration [FDA]
DRD2 is the D2 subtype of the dopamine receptor, which is coupled to Gi subtype of G protein-coupled receptor. This G protein-coupled receptor inhibits adenylyl cyclase activity. The DRD2-HEK293 cell line stably expressing D2 dopamine receptor can be used for screening agonists and antagonists of interactions between D2 and its ligands. The Hek293-DRD2 cAMP assay is based on HTRF technology. It measures changes of cAMP accumulation in response to Gi coupled GPCR activation or inhibition.
Tox21 Assay Protocol Summary:
DRD2-Hek293 cells were dispensed at 600 cells/3uL/well in 1536-well white plates using a Multidrop Dispenser. After the assay plates were incubated at a 37 C/5% CO2 incubator for 24 h, 1 uL of Ro20-1724 at final concentration of 0.1 mM was transferred to the assay plate by a Flying Reagent Dispenser. Following Ro20-1724 addition, 23 nL of compound dissolved in DMSO, positive controls or DMSO only was added to the assay plates via Wako pintool station. The assay plates were incubated at room temperature for 10 min. Next, 1 uL of NKH477 at 200nM was added into the plates. After the assay plates were incubated at room temperature for an additional 30 min, 2.5 ul/well of cAMP-d2 and 2.5 ul/well of anti-cAMP-cryptate were added respectively into the assay plates using a Flying Reagent Dispenser. The plates were incubated at room temperature for 1 h. The fluorescence intensity in the plates was measured at 340 nm excitation and 665 & 620 nm emission by an Envision plate reader.
% is scaled to controls: 0 for no effect and ±100 for the full control effect.

Row | Compound | activation | Potency
1 | OC[C@H]1O[C@@H]2O[C@H]3[C@H](O)[C@@H](O)[C@@H](O[C@H]4[C@H](O)[C@@H](O)[C@@H](O[C@H]5[C@H](O)[C@@H](O)[C@@H](O[C@H]6[C@H](O)[C@@H](O)[C@@H](O[C@H]7[C@H](O)[C@@H](O)[C@@H](O[C@H]8[C@H](O)[C@@H](O)[C@@H](O[C@H]9[C@H](O)[C@@H](O)[C@@H](O[C@H]1[C@H](O)[C@H]2O)O[C@@H]9CO)O[C@@H]8CO)O[C@@H]7CO)O[C@@H]6CO)O[C@@H]5CO)O[C@@H]4CO)O[C@@H]3CO | 4.57% [at 42.5 µM] | 
2 | O=C(NCc1ncc(C(F)(F)F)cc1Cl)c1c(Cl)cccc1Cl | -2.53% | 
3 | COCCOC(=O)CC#N | -22% | 
4 | BrCCOc1ccccc1 | -0.464% | 
5 | CCCCCCCCCCC=O | 2.48% | 
6 | Nc1ccc(O)c(N)c1 | 8.76% | 
7 | Nc1ccccc1Nc1ccccc1 | 1.33% | 
8 | CCC(Cl)C(Cl)C(Cl)CC(Cl)C(Cl)C(C)Cl (stereo not given) | -23.5% | 
9 | CC(C)(C)CC(C)(C)c1ccc(O)c(Cc2ccc(Cl)cc2Cl)c1 | -8.01% [at 42.5 µM] | 
10 | CCCCCCCCNC(C)C(O)c1ccc(SC(C)C)cc1 (stereo not given) | 17.3% [at 42.5 µM] | 
11 | O=C(O)CNC(=O)c1ccccc1 | 8.03% [at 42.5 µM] | 
12 | COc1ccc2cc(CCC(C)=O)ccc2c1 | 18.1% [at 42.5 µM] | 
13 | CCCCc1oc2ccccc2c1C(=O)c1cc(I)c(OCCN(CC)CC)c(I)c1 |  | inactive
14 | O=P(O)(O)OP(=O)(O)O | -3.46% | 
15 | COCc1nnc(-c2ccc[n+]([O-])c2)n1-c1c(Cl)c(Cl)cc2[nH]c(=O)c(=O)[nH]c12 | 25.4% | 
16 | COC(=O)Nc1nc2ccc(C(=O)c3ccccc3)cc2[nH]1 | 10.8% [at 42.5 µM] | 
17 | CCN(Cc1ccncc1)C(=O)C(CO)c1ccccc1 (stereo not given) | -15.4% [at 42.5 µM] | 
18 | COC(=O)C1=C(C)NC(C)=C(C(=O)OC(C)C)C1c1cccc2nonc12 (stereo not given) | -5.93% [at 42.5 µM] | 
19 | Nc1ccc2c3c(cccc13)-c1ccccc1-2 | 10.8% | 
20 | CC(C)NC[C@@H](O)COc1cccc2ccccc12 | -6.63% [at 42.5 µM] | 

Row | Compound | activation | Potency
21 | CC(CCc1ccc2c(c1)OCO2)NN (stereo not given) | -12.5% [at 42.5 µM] | 
22 | CSc1ccc(C=O)cc1 | -0.36% | 
23 | CCOC(=O)CC(O)(CC(=O)OCC)C(=O)OCC | -19.4% | 
24 | C=CC(=O)OCC(C)OCC(C)OCC(C)OC(=O)C=C (stereo not given) | -2.74% | 
25 | CC(=O)OCCC(C)CC(C)(C)C (stereo not given) | -4.92% | 
26 | CC(=O)OC(C(=O)c1ccccc1)c1ccccc1 (stereo not given) | 2.2% | 
27 | CCCCCOC(=O)c1ccc(O)cc1 | 0.616% | 
28 | CC(C)NCC(O)COc1cccc2[nH]ccc12 (stereo not given) | 13.8% [at 42.5 µM] | 
29 | C=C(C)c1cccc(C(=C)C)c1 | -0.468% | 
30 | CC(C)C(=O)OCCc1ccccc1 | 1.14% | 
31 | O=C(Oc1ccccc1)c1ccc2ccccc2c1O | -6.62% | 
32 | O=c1c2ccccc2oc2ccccc12 | 7.36% | 
33 | COC(OC)(C(=O)c1ccccc1)c1ccccc1 | 0.903% | 
34 | CCOC(=O)COc1ccc2c(C)c(CCN(CC)CC)c(=O)oc2c1Cl | -1.71% [at 42.5 µM] | 
35 | CC(O)C1CCCCC1 (stereo not given) | -0.0417% | 
36 | Nc1nc(F)nc2c1ncn2[C@@H]1O[C@H](CO)[C@@H](O)[C@@H]1O | -9.38% [at 42.5 µM] | 
37 | O=C1OC(=O)c2cc(Oc3ccc4c(c3)C(=O)OC4=O)ccc21 | -10.3% | 
38 | CC(C)COC(=O)C(C)C | 1.49% | 
39 | C=CCCCCCCCCCCCCCC | -4.33% [at 19 µM] | 
40 | O=C1C=CC(=O)N1 | 1.19% | 
